Laboratory results reported in PubChem BioAssay AID880 (National Center for Advancing Translational Sciences (NCATS), 2007).
About 1,000 (0.43%) of roughly 230,000 compounds were called active. The call rests on the fitted dose curve; in most records, active means well fitted inhibition curve with a large enough effect (not every such curve was filed as active); inactive means no such curve, though single readings can be large or run the other way. The entries come from a sample that favours actives as a whole. Where a call stands in place of a potency, no number is given.

The compounds below were run against Guanine nucleotide-binding protein G(i) subunit alpha-1 (Homo sapiens) (UniProt P63096) (assay: qHTS Assay for Inhibitors of RGS12 GoLoco Motif Activity (Red Fluorophore)). Conditions: Gai1:RGS12 GoLoco peptide FP, rhodamine, 10 min; series mostly up to 61.6 µM.
Further: nearly all actives have a fitted effect of over 30% in size.
Potency means the concentration at half of the fitted maximal effect.

Sequence of Guanine nucleotide-binding protein G(i) subunit alpha-1 (Homo sapiens) (P63096 whole entry, looked up): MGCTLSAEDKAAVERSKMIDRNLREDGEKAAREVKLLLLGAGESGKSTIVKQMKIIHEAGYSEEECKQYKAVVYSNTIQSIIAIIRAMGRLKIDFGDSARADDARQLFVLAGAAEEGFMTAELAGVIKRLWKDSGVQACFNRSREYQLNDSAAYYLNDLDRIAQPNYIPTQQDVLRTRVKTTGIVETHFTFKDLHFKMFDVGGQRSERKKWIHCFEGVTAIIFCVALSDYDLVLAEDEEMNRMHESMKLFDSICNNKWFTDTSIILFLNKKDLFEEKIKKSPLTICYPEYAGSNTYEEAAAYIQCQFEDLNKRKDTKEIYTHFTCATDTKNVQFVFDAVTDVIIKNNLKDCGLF

**Q.** With `CC(=O)Nc1cccc([N+](=O)[O-])c1` as the compound, how does the Potency read?
**A.** inactive

**Q.** `COc1ccc2c(-c3ccccc3)cc(SCC(=O)N(C)C3CCS(=O)(=O)C3)nc2c1` (stereo not drawn) was tested. Which Potency did it give?
**A.** inactive

**Q.** `CC(=O)c1ccc(OCCN2CCOCC2)cc1` was tested. Which Potency did it give?
**A.** inactive

**Q.** `O=C(NCCc1c[nH]c2ccccc12)c1cc2ccccc2oc1=O` was tested. Which Potency did it give?
**A.** inactive

**Q.** How did the Potency turn out when `O=C(Nc1cccc(F)c1)N1CCC2(CC1)CCN(S(=O)(=O)c1ccccc1)CC2` was run?
**A.** inactive

**Q.** How did the Potency turn out when `C=C(C(C)=O)C(O)c1ccc([N+](=O)[O-])cc1` (stereo not drawn) was run?
**A.** inactive

**Q.** With `O=[N+]([O-])c1cc(S(=O)(=O)CCCN2CCOCC2)ccc1F` as the compound, how does the Potency read?
**A.** inactive

**Q.** For `CC1(C)CC(=O)C=C(N2CCCC2)C1`, which Potency is on record?
**A.** inactive

**Q.** With `C=CCSc1nc(N)cc(=O)[nH]1` as the compound, how does the Potency read?
**A.** inactive

**Q.** With `O=C1OCCN1C(=O)[C@H]1[C@H](c2ccc(Cl)cc2)C(c2cccc(Cl)c2)=NN1c1ccc(Br)cc1` as the compound, how does the Potency read?
**A.** inactive

**Q.** `c1ccc2sc(SCCSc3nc4ccccc4s3)nc2c1` was tested. Which activity, negative = inhibition did it give?
**A.** 2.61% [at 14.2 µM] (inactive)

**Q.** Which Potency does the source give for `CCC(C)[C@@H](N)C(=O)O` (stereo partly drawn) here?
**A.** inactive

**Q.** With `COc1ccc(CC(=O)N2N=C(C)CC2(O)C(F)(F)F)cc1` (stereo not drawn) as the compound, how does the Potency read?
**A.** inactive

**Q.** With `COc1ccc(C2C(C#N)=C(N)Oc3cc(N)ccc32)cc1OC` (stereo not drawn) as the compound, how does the Potency read?
**A.** inactive

**Q.** How did the Potency turn out when `CC(C)N(Cc1ccccc1)C(=O)COC(=O)c1cnccn1` was run?
**A.** inactive

**Q.** With `CC(=O)/C(C)=N/O` as the compound, how does the Potency read?
**A.** inactive

**Q.** `CC(C)=C(NC(=O)c1ccccc1)C(=O)N/N=C(\C)c1ccccc1O` was tested. Which Potency did it give?
**A.** inactive

**Q.** With `COc1cc(/C=N/NC(=S)Nc2cccnc2)cc(OC)c1O` as the compound, how does the Potency read?
**A.** inactive

**Q.** Which Potency does the source give for `CC(=O)N(CC(O)CO)c1c(I)c(C(=O)NCC(O)CO)c(I)c(C(=O)NCC(O)CO)c1I` (stereo not drawn) here?
**A.** inactive

**Q.** `CC(=O)OC1C([N+]2(C)CCCCC2)C[C@H]2C3CC[C@H]4C[C@H](OC(C)=O)C([N+]5(C)CCCCC5)CC4(C)C3CCC12C` (stereo partly drawn) was tested. Which Potency did it give?
**A.** inactive

**Q.** Which Potency does the source give for `CC(O)[C@@H](N)C(=O)O` (stereo partly drawn) here?
**A.** inactive

**Q.** For `CCOC(=O)c1cnc2[nH]c3ccccc3n2c1=O`, which Potency is on record?
**A.** inactive

**Q.** With `C[N+]1(CC(O)COc2ccccc2)CCN(C(=O)c2ccc([N+](=O)[O-])cc2)CC1` (stereo not drawn) as the compound, how does the Potency read?
**A.** 12.6 µM (active)

**Q.** For `Cc1ccc(CCCOC(=O)C[N+]2(C)CCCC2)cc1`, which Potency is on record?
**A.** 7.08 µM (active)

**Q.** Which Potency does the source give for `Cc1ccccc1Cn1c2ccccc2c2cnn(CC(=O)NCc3ccco3)c(=O)c21` here?
**A.** inactive

**Q.** For `CCOC(=O)N/N=C/c1cn(Cc2ccccc2Cl)c2ccccc12`, which Potency is on record?
**A.** inactive

**Q.** For `NC1CCN(O)C1=O` (stereo not drawn), which Potency is on record?
**A.** inactive

**Q.** For `O=P(O)(O)C(O)c1ccc2ccccc2c1` (stereo not drawn), which Potency is on record?
**A.** inactive

**Q.** With `OC[C@H]1O[C@@H](n2cnc3c(NC4CCCC4)ncnc32)[C@H](O)[C@H]1O` as the compound, how does the Potency read?
**A.** inactive

**Q.** For `OCC(CO)NC1C[C@](O)(CO)[C@@H](O)[C@H](O)[C@H]1O` (stereo partly drawn), which Potency is on record?
**A.** inactive

**Q.** Which Potency does the source give for `Cc1ccc(-c2nc3ccccc3[nH]c2=O)cc1` here?
**A.** inactive

**Q.** For `CCCCCCn1c(SCC(=O)c2ccccc2)nc2c1c(=O)[nH]c(=O)n2C`, which Potency is on record?
**A.** inactive

**Q.** With `Cc1ccc2c(CC(=O)NCc3cccs3)coc2c1` as the compound, how does the Potency read?
**A.** inactive
